Bioassay records (PubChem BioAssay)
Compounds with a hit are over-represented: about 1.6% of the library has one in this group of screens.
eIF4H FP inh = inhibitors of RNA binding by human eIF4H | Q15056 | eIF4H fluorescence polarization binding assay | inhibition, % at 35 µM | actives 0.94% (n = 290,000) | AID 2012;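 further: calls also rest on retests at 20 µM and on dose response follow-up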
PERK inh = inhibitors of human PERK kinase. Q9NZJ5. CHO PERK-DD fusion, SEAP luminescence translation reporter. inhibition, % at 5.6 µM. actives 0.17% (n = 220,000). AID 1416;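 active means inhibition above the mean inhibition of all tested compounds plus 3 SD, set separately per screening campaign, cut at about 2.9% in these data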;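 further: PERK kinase domain activated by AP20187 dimerizer at 100 nM; 0% = DMSO with dimerizer and 100% = rapamycin at 8.4 µM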
PABP FP inh = PABP-poly(A) binding inhibition | actives 1% (n = 290,000) | PABP-poly(A) RNA binding, fluorescence polarization | calls only at 35 µM | AID 2014 | P11940;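 further: calls also rest on retests at 20 µM and on dose response follow-up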
eIF4E-4G inh = inhibitors of eIF4E and eIF4G interaction in translation initiation. P63073+Q04637. TR-FRET eIF4E-eIF4GI(517-606) binding, 2 h. inhibition, % at 21.7 µM. actives 0.37% (n = 220,000). AID 782;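 active means inhibition above about 30%, limit read from the data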;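 further: 0% = full FRET control wells and 100% = background wells lacking eIF4GI fragment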
MLLE-PAM2 inh = inhibitors of microRNA-mediated deadenylation, human PABP1 MLLE binding. GST-MLLE / FITC-PAM2 fluorescence polarization. inhibition, % at 20 µM. actives 0.36% (n = 360,000). AID 588489; in the data active means inhibition above about 35%, passing the limit was not always enough;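 further: plate controls were DMSO wells with GST-MLLE for no effect and wells lacking GST-MLLE protein for full effect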
* = called active by the depositor; [ ] = another dose, or the depositor's remark. Unless noted, how the calls were made is not given here.

For O=c1/c(=C/c2ccc(O)cc2)sc2nc3cc(Br)cnc3n12 the results were eIF4H FP inh 10, PERK inh 1, PABP FP inh inactive and eIF4E-4G inh 0.
COc1ccc(N(C)S(=O)(=O)c2ccc(Cl)c(C(=O)NCC(C)(C)N3CCOCC3)c2)cc1 was read as MLLE-PAM2 inh -6.
CCCc1nc2sc3c(SCC(=O)NCc4ccco4)ncnc3c2c2c1CCC2 was read as eIF4H FP inh 78*, PERK inh 0, PABP FP inh active, eIF4E-4G inh -23 and MLLE-PAM2 inh 10.
`Cc1cc([N+](=O)[O-])nn1CC(=O)N/N=C/c1ccccc1F` gave eIF4H FP inh 58*, PERK inh 0, PABP FP inh active, eIF4E-4G inh 3 and MLLE-PAM2 inh -2.
`Cc1[nH]c(=O)c(S(=O)(=O)c2ccccc2)c(C)c1Cl` gave eIF4H FP inh -3, PABP FP inh inactive and MLLE-PAM2 inh 4.
CN(C)c1ccc(S(=O)(=O)NCC(=O)N2CCN(S(=O)(=O)c3cccc(F)c3)CC2)cc1[N+](=O)[O-] was read as MLLE-PAM2 inh 22.
`NC(N)=NS(=O)(=O)c1ccc(NC(=S)NC(=O)/C=C/c2ccccc2)cc1` gave eIF4H FP inh -3, PABP FP inh inactive and MLLE-PAM2 inh 30.
Screening CC(C)N1CC2=C(OC(N)=C(C#N)C2c2cccnc2)/C(=C/c2cccnc2)C1 (centres undefined) returned eIF4H FP inh 88*, PERK inh 1, PABP FP inh active, eIF4E-4G inh 10 and MLLE-PAM2 inh 26.
O=C(CCNS(=O)(=O)c1ccccc1)OCC(=O)c1ccc(Cl)cc1 was read as MLLE-PAM2 inh -19.
Screening CC(C)(C)OC(=O)CN1C(=O)S/C(=C\c2ccc(-c3cccc(C(=O)O)c3)o2)C1=O returned eIF4H FP inh 65* and PABP FP inh inactive.
For Cc1ccc2cc(CCNC(=O)c3ccco3)c(=O)[nH]c2c1C the results were eIF4H FP inh inconclusive, PERK inh 0, PABP FP inh active, eIF4E-4G inh -3 and MLLE-PAM2 inh 9.
For O=C(O)CCC(=O)c1ccc2c(c1)CCCC2 the results were eIF4H FP inh -6, PERK inh 0, PABP FP inh inactive, eIF4E-4G inh 2 and MLLE-PAM2 inh 8.
`COc1cc(CNc2ccc(N3CCCC3)cc2)ccc1OCc1ccccc1F` gave eIF4H FP inh 99, PERK inh 0, PABP FP inh inactive, eIF4E-4G inh 32*[fluorescence artefact?] and MLLE-PAM2 inh -34.
`Cc1ccc2nc(NCc3ccco3)c(C=NCc3ccco3)c(=O)n2c1` gave eIF4H FP inh 68*, PERK inh 0, PABP FP inh active, eIF4E-4G inh -5 and MLLE-PAM2 inh 0.
Screening CSc1ccccc1NC(=O)c1noc2c1CCC2 returned eIF4H FP inh 90*, PERK inh 1, PABP FP inh active, eIF4E-4G inh 8 and MLLE-PAM2 inh 29.
COc1ccc(/C=N/NC(=O)CCN2CCN(c3ccccc3)CC2)c(OC)c1OC was read as eIF4H FP inh -12, PERK inh 0, PABP FP inh inactive, eIF4E-4G inh 0 and MLLE-PAM2 inh 2.
O=C(COc1c(CO)cc(Br)cc1CO)NC1CCCc2ccccc21 (centres undefined) was read as eIF4H FP inh 12, PERK inh 1, PABP FP inh inactive, eIF4E-4G inh 2 and MLLE-PAM2 inh 9.
O=C(O)C1Nc2c(O)cc(Cl)c([N+](=O)[O-])c2C2C=CCC12 (centres undefined) was read as eIF4H FP inh inconclusive, PERK inh 1, PABP FP inh active, eIF4E-4G inh 78* and MLLE-PAM2 inh 19.
`Cc1ccc(N(CC(=O)NC(C)C)C(=O)CCC(=O)Nc2nccs2)c(C)c1` gave eIF4H FP inh 7, PABP FP inh inactive and MLLE-PAM2 inh 11.
For COc1ccc2c(c1)nc(-c1cccc(Br)c1)c(=O)n2C(c1ccccn1)c1nc2ccccc2[nH]1 (centres undefined) the results were MLLE-PAM2 inh -36.
`O=C(Cc1csc(N2CCOCC2)n1)N/N=C/c1ccc(O)c(O)c1O` gave eIF4H FP inh 72, PERK inh -1, PABP FP inh active, eIF4E-4G inh 10 and MLLE-PAM2 inh 31.
For CC(=O)c1ccc(NC(=O)c2noc3c2CCC3)cc1 the results were eIF4H FP inh 76, PERK inh 1, PABP FP inh inactive, eIF4E-4G inh 15 and MLLE-PAM2 inh 15.
Screening CCc1nc2oc3cc(OC)ccc3c(=O)c2c(=O)n1Cc1ccco1 returned eIF4H FP inh 52*, PERK inh -1, PABP FP inh active, eIF4E-4G inh 2 and MLLE-PAM2 inh -67.
`CSCCC(C(=O)Nc1c(C)cccc1C)N1CCN(c2ccc(F)cc2)CC1` (centres undefined) gave MLLE-PAM2 inh 3.
For CC(/C=N/n1c(-c2ccncc2)n[nH]c1=S)=C\c1ccco1 the results were eIF4H FP inh 84*, PERK inh 1, PABP FP inh active, eIF4E-4G inh 4 and MLLE-PAM2 inh -3.
For CCOC(=O)/C(=C\c1ccc(C)cc1)NC(=O)c1ccccc1 the results were eIF4H FP inh 78*, PERK inh -1, PABP FP inh active, eIF4E-4G inh 0 and MLLE-PAM2 inh 5.
For CC(C)(C)OC[C@H](NC(=O)c1[nH]cnc1C(=O)Nc1ccccc1F)C(=O)OC(C)(C)C the results were MLLE-PAM2 inh -2.
Screening Cc1ccc(C(=O)Sc2cccccc2=O)cc1 returned eIF4H FP inh 43, PABP FP inh inactive and MLLE-PAM2 inh 50*.
`COc1ccc(C2CC(c3cccs3)=Nc3ccccc3S2)cc1` (centres undefined) gave eIF4H FP inh -5, PERK inh 0, PABP FP inh inactive, eIF4E-4G inh -3 and MLLE-PAM2 inh 51*.
For N#CCCN(C(=O)CN1CCN(S(=O)(=O)c2ccc(Cl)s2)CC1)c1ccc(F)cc1 the results were MLLE-PAM2 inh -18.
For CC1(C)CC2=C(CO1)C(=S)NC(c1ccccc1)N2CC1CCCO1 (centres undefined) the results were eIF4H FP inh 4, PERK inh -1, PABP FP inh inactive, eIF4E-4G inh 95* and MLLE-PAM2 inh 42*.
`Clc1nssc1=Nc1ccccc1` gave eIF4H FP inh 3, PERK inh 1, PABP FP inh inactive, eIF4E-4G inh 51* and MLLE-PAM2 inh 15.
